# Counter-ions that a name gives are not always drawn. ± gives the standard deviation of the averaged measurements. The full ranking holds about 1,900 compounds; the median of “normalised cell viability (NPI; 0 = phenylarsine oxide control, 1 = DMSO control)” is about 1, and the lowest 2% start at about 0.039. Only a selection was taken, and the lowest values are over-represented in it overall.
# Test system: NCI-H1944
# Assay: normalised cell viability (NPI; 0 = phenylarsine oxide control, 1 = DMSO control) (fraction of DMSO control); NCI-H1944 is a non-small cell lung cancer line; higher = more viable cells (less compound toxicity)
# Settings: 6 days
# [1] = glucocorticoid arm: hydrocortisone 2.75 uM co-treatment, compound 1 µM
# [2] = glucocorticoid arm: hydrocortisone 2.75 uM co-treatment, compound 5 µM
# [3] = glucocorticoid arm: hydrocortisone 2.75 uM pre-treated 2 days and continued, compound 1 µM
# [4] = glucocorticoid arm: hydrocortisone 2.75 uM pre-treated 2 days and continued, compound 5 µM
# [5] = glucocorticoid arm: vehicle, compound 1 µM
# [6] = glucocorticoid arm: vehicle, compound 5 µM
# 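Note: CTB read-out in 384-well plates, triplicate wells, NPI normalised per plate against 1 µM phenylarsine oxide (0) and 0.1% DMSO (1) controls.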
SMILES,normalised cell viability [1],normalised cell viability [2],normalised cell viability [3],normalised cell viability [4],normalised cell viability [5],normalised cell viability [6]
CCC(=O)N1CCN(c2ccc(-n3c(=O)ccc4cnc5ccc(-c6cnc7ccccc7c6)cc5c43)cc2C(F)(F)F)CC1 [Torin 1],0.4 ± 0.0087,0.383 ± 0.013,0.532 ± 0.018,0.518 ± 0.022,0.223 ± 0.023,0.286 ± 0.01
Nc1ccc(-c2ccc3ncc4ccc(=O)n(-c5cccc(C(F)(F)F)c5)c4c3c2)cn1 [Torin 2],0.175 ± 0.0021,0.171 ± 0.0032,0.267 ± 0.012,0.299 ± 0.0097,0.0254 ± 0.002,0.0207 ± 0.0023
"O=C(O)[C@H]1C[C@H](C(=O)O)N1 (relative stereo) [trans-Azetidine-2,4-dicarboxylic acid]",1.007 ± 0.0058,1.007 ± 0.0058,1.005 ± 0.0087,1.01,0.9843 ± 0.0025,0.9883 ± 0.0091
CC(C)(C)c1cnc(CSc2cnc(NC(=O)C3CCNCC3)s2)o1,0.0382 ± 0.0034,0.036 ± 0.0061,0.148 ± 0.013,0.133 ± 0.018,0.00695 ± 0.0037,0.00933 ± 0.00035
C=C(C)C(CC=C(C)C)CC12CC(CC=C(C)C)C(C)(C)C(CC=C(C)C)(C(=O)C(=C(O)c3ccc(O)c(O)c3)C1=O)C2=O (stereo not given) [Garcinol],1 ± 0.012,1.01 ± 0.013,0.992 ± 0.014,0.997 ± 0.027,1.007 ± 0.0052,1.001 ± 0.01
O=[N+]([O-])c1ccc(-c2nc(-c3ccc(F)cc3)c(-c3ccncc3)[nH]2)cc1,0.976 ± 0.019,0.903 ± 0.014,0.9707 ± 0.008,0.865 ± 0.019,0.996 ± 0.004,0.962 ± 0.051
N#C/C(=C/c1ccc(O)c(O)c1)C(=O)NCc1ccccc1 [Tyrphostin AG 490],1.01 ± 0.016,1.03 ± 0.015,0.999 ± 0.028,1 ± 0.014,1.02 ± 0.01,1.02 ± 0.01
C[C@H](Cc1ccc(O)c(O)c1)[C@@H](C)Cc1ccc(O)c(O)c1,0.996 ± 0.013,1.02 ± 0.02,0.998 ± 0.013,1.04 ± 0.058,1.013 ± 0.0058,1.02 ± 0.011
CO/N=C(\C(=O)N[C@@H]1C(=O)N2C(C(=O)O)=C(CSc3nc(=O)c(O)nn3C)CS[C@H]12)c1csc(N)n1 [Ceftriaxone sodium salt],0.985 ± 0.0052,0.995 ± 0.025,0.849 ± 0.22,0.992 ± 0.0057,0.964 ± 0.0069,0.9743 ± 0.006
Oc1ccc2ccccc2c1SSc1c(O)ccc2ccccc12,1.03 ± 0.01,1.08 ± 0.021,1.017 ± 0.0058,1.01 ± 0.028,1.013 ± 0.0058,1.04 ± 0.01
CNc1nc(Nc2cnn(C3CCN(C4COC4)CC3F)c2Cl)ncc1C(F)(F)F (stereo not given),1.02 ± 0.01,1.05 ± 0.023,1.04 ± 0.01,1.05 ± 0.01,1.007 ± 0.0058,1.007 ± 0.0058
Cc1[nH]nc2ccc(-c3cncc(OC[C@@H](N)Cc4ccccc4)c3)cc12,0.452 ± 0.007,0.0555 ± 0.0049,0.792 ± 0.022,0.129 ± 0.0089,0.1 ± 0.012,0.0136 ± 0.0021
C#Cc1ccc2c(c1)C(=O)N(C)Cc1c(C(=O)OCCCOC(=O)c3ncn4c3CN(C)C(=O)c3cc(C#C)ccc3-4)ncn1-2 [Xli 093 hydrate],0.999 ± 0.011,1.01 ± 0.015,1 ± 0.013,1.01,0.99 ± 0.01,0.9967 ± 0.0015
CCN1CCN(Cc2ccc(-c3cc4c(N[C@H](C)c5ccccc5)ncnc4[nH]3)cc2)CC1,0.812 ± 0.041,0.693 ± 0.043,0.885 ± 0.014,0.752 ± 0.047,0.8103 ± 0.0047,0.6 ± 0.016
COc1cc(CC(=O)O)ccc1O [4-Hydroxy-3-methoxyphenylacetic acid],1.007 ± 0.0058,1.01 ± 0.014,1.01 ± 0.01,1.02,1.01 ± 0.01,1.01
COc1cc(OC)c(/C=C/S(=O)(=O)Cc2ccc(OC)c(NCC(=O)O)c2)c(OC)c1,0.307 ± 0.021,0.261 ± 0.026,0.572 ± 0.03,0.572 ± 0.051,0.0447 ± 0.0079,0.0341 ± 0.0062
Cc1c(F)ccc(C(=O)Nc2cc([N+](=O)[O-])ccc2N2CCN(C)CC2)c1Cl,1.03 ± 0.011,0.987 ± 0.02,1.027 ± 0.0058,1 ± 0.013,0.9957 ± 0.0075,0.9963 ± 0.0047
"O=C(O)[C@H]1NCCC[C@H]1C(=O)O (relative stereo) [cis-Piperidine-2,3-dicarboxylic acid]",1 ± 0.016,1 ± 0.022,1 ± 0.018,0.973 ± 0.0087,0.987 ± 0.0092,0.9887 ± 0.005
CSC(=N)NCCC[C@H](N)C(=O)O [S-Methyl-L-thiocitrulline acetate],1.003 ± 0.0058,0.984 ± 0.028,1.01 ± 0.01,0.989 ± 0.018,0.9847 ± 0.0051,0.994 ± 0.014
Nc1ccn([C@@H]2O[C@H](CO)[C@@H](O)C2(F)F)c(=O)n1 [Gemcitabine hydrochloride; Gemcitabine HCl],0.202 ± 0.0062,1.04 ± 0.015,0.422 ± 0.044,1.03,0.0536 ± 0.0027,1.013 ± 0.0058
Nc1ncn([C@@H]2O[C@H](CO)[C@@H](O)[C@H]2O)c(=O)n1 [Azacitidine],1.03,1.11 ± 0.025,1 ± 0.037,0.952 ± 0.24,0.976 ± 0.011,0.903 ± 0.017
Nc1ncn([C@@H]2O[C@H](CO)[C@@H](O)[C@H]2O)c(=O)n1 [Azacitidine; 5-azacytidine],1.04 ± 0.026,1.11 ± 0.015,1.04 ± 0.01,1.1 ± 0.021,0.98 ± 0.017,0.766 ± 0.025
Nc1ccn([C@@H]2O[C@H](CO)[C@@H](O)[C@@H]2O)c(=O)n1,0.178 ± 0.001,0.115 ± 0.0035,0.91 ± 0.011,0.31 ± 0.04,0.0325 ± 0.0032,0.0276 ± 0.0059
Nc1ncn([C@@H]2O[C@H](CO)[C@@H](O)[C@H]2O)c(=O)n1 [5-azacytidine],1.006 ± 0.0063,1.03,1.01 ± 0.018,1.08 ± 0.014,0.972 ± 0.015,0.8937 ± 0.006
Nc1ccn([C@@H]2O[C@H](CO)[C@@H](O)[C@@H]2O)c(=O)n1 [Cytosine-1-beta-D-arabinofuranoside hydrochloride],0.352 ± 0.026,0.163 ± 0.022,1.03 ± 0.017,0.802 ± 0.22,0.0913 ± 0.011,0.0638 ± 0.0066
